# The full list was thinned out, with hits kept by preference.
# RmlC RmlD mix = RmlC and RmlD coupled enzyme inhibitors, primary screen, biochemical, 384-well, compound mixtures, retest; AID 1532, 2009; RmlC/RmlD coupled enzyme inhibition, 384-well mixture HTS; 110,000 compounds, 0.39% hits; inhibition, % at 5.5 µM; in the data active means inhibition above about 30%, passing the limit was not always enough
# HIV RNase H inh = HIV-1 RT RNase H inhibitors, primary screen, biochemical, fluorescence; Gag-Pol polyprotein (Human immunodeficiency virus type 1 group M subtype B (isolate …; RT-RNase H RNA/DNA duplex cleavage; inhibition, % at 10 µM; 65,000 compounds, 1.9% hits; AID 565, 2006; in the data active means inhibition above about 50%
# The depositor's hits bear a star; ? = inconclusive; · = no result given.
SMILES,RmlC RmlD mix,HIV RNase H inh
CCN=C(NCC)SC1CC(=O)N(c2ccc(F)cc2)C1=O (stereo unspecified),-9.9,·
Cn1c(=O)[nH]c(=O)c2c1nc(N1CCCCC1)n2CCSc1ncccn1,·,-8.1
COc1ccc(-c2nnc(SC(C)C(=O)Nc3c(C)n(C)n(-c4ccccc4)c3=O)o2)cc1 (stereo unspecified),-9.7,·
C=CCn1c2ccccc2c2nnc(SCCCn3c(=O)[nH]c4ccccc43)nc21,71.4*,·
CC(C)C[C@H](NC(=O)c1nc[nH]c1C(=O)N1CCN(C(=O)OC(C)(C)C)CC1)C(=O)OCc1ccccc1,20.8,·
N#C/C(C(=O)c1ccccc1)=C1/SC=C(N)N1c1ccccc1,-2.0,64.2*
CCn1c(CCNC(=O)c2cccs2)nnc1SCC(=O)c1ccc(OC)cc1,-6.5,57.4*
COC(=O)C1=C(C(=O)OC)[C@@H]2N(C)c3ccccc3[C@@]23C[C@@H](CO)N=C3N1,-94.2,·
Oc1ccc(C(c2nnnn2C2CCCC2)N2CCc3ccccc3C2)cc1 (stereo unspecified),-5.5,11.0
O=C(NCc1ccccc1C(F)(F)F)C1CC(c2ccc(C(F)(F)F)cc2)=NO1 (stereo unspecified),5.9,·
N#Cc1c(-c2ccco2)cc(-c2cccnc2)nc1N,?,-22.4
COc1ccc(Nc2nnc(SCc3cc(=O)n4ccsc4n3)s2)cc1,3.6,·
Cc1ccc(C)c(N2CCN(C(=O)CCn3c(=S)[nH]c4cc5c(cc4c3=O)OCO5)CC2)c1,-8.4,·
CC1(c2nnc(Cc3ccccc3)o2)CC(c2ccncc2)=NO1 (stereo unspecified),-11.2,·
CCCCN(C(=O)NC(=O)C1=C(N2CCOCC2)/C(=C/c2ccccc2)CC1)S(C)(=O)=O,·,-9.7
COC(=O)c1ccc2nc(C3CCCCC3)c3c(c2c1)CCC3,1.8,·
CCn1c(Cc2ccccc2)nnc1SCC(=O)NC1CC1,-16.0,·
O=S(=O)(NCc1cc(-c2ccccc2Cl)no1)c1ccc(Cl)cc1,21.6,·
CNC(=O)c1cc2cc(OC)ccc2oc1=N,42.0*,-10.0
CCCCCCn1c(=O)c(C(=O)Nc2ccncc2)c(O)c2ccccc21,·,69.4*
CCOC(=O)c1ccc(-n2c(N)c(C(=O)NCc3ccco3)sc2=S)cc1,0.7,71.9*
Cc1cc(=O)[nH]c(/N=C(/NC(=O)c2ccccc2)Nc2ccc3c(c2)OCCO3)n1,·,48.2
CCC1CCc2c(sc(NC(=O)c3ccoc3C)c2C(N)=O)C1 (stereo unspecified),-3.4,53.0*
COC(=O)[C@H]1[C@@H](C)N(Cc2ccccc2)C(=O)N[C@H]1c1cccc(C(F)(F)F)c1,5.7,·
O=C(Nc1ccccc1NC(=O)NC1CCCCC1)NC1CCCCC1,11.1,69.1*
SMILES,RmlC RmlD mix,HIV RNase H inh
O=C(c1cc2c(ccc3ccccc32)oc1=O)N1CCCC1,2.9,·
Cc1nnc2sc(-c3ccc(NC(=O)c4cccnc4)cc3)nn12,·,2.5
C=CCN1c2ccccc2[C@]23C[C@@H](C(=O)OC)N(C(=O)c4cccs4)C2=NC(C(=O)OC)=C(C(=O)OC)[C@H]13,7.5,·
CCOC(=O)N1CCN(Cc2nc3c(c(=O)n(C)c(=O)n3C)n2CCCc2ccccc2)CC1,-17.9,-1.7
CCOC(=O)CS(=O)(=O)c1nc(-c2ccc(F)cc2)cc(C(F)(F)F)n1,-8.9,55.0*
O=C(O)C1=C[C@H](c2cccs2)C[C@H](OCc2ccc(CO)cc2)O1,28.3,·
CCCCCCC(=O)N(O)C1CC(=O)N(c2ccc(Br)cc2)C1=O (stereo unspecified),-5.1,23.9
CCCn1nnnc1SCC(=O)N(C(C)C)C(C)C,-14.6,64.5*
CC(=O)Nc1nc2nc(-c3ccccc3)cc(-c3ccccc3)n2n1,18.3,·
COc1cccc2cc3c(=O)n(-c4ccccc4)nc-3oc12,-21.8,52.7*
CN(C(=O)NC(=O)C1=C(N2CCOCC2)/C(=C/c2ccccc2)CC1)S(C)(=O)=O,135.2*,-11.8
COCCNC(=O)c1c(N)n(CCCn2ccnc2)c2nc3ccccc3nc12,124.1*,-1.6
O=C(NCc1ccco1)N1c2ccccc2Sc2ccccc21,-5.1,-54.8
CN1C(=O)c2ccc(N(C)C)cc2C1=O,-2.6,-14.7
COc1ccc(C2NC(=O)N(CCCC(=O)O)C(C)=C2C(=O)OCc2ccccc2)cc1 (stereo unspecified),9.4,·
COCCNc1cc(C)c(C#N)c2nc3ccccc3n12,36.4*,-6.9
CN1C(=O)c2c(sc3c2CCCC3)NC1c1ccccc1O (stereo unspecified),-5.0,52.4*
